A short description of experiment [1]: Viability qHTS for spleen associated tyrosine kinase inhibitor (SYKi) naive MV4-11 cells (AID 1963823). Also: nearly all actives have a fitted effect of over 40% in size. The gist of the method:
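Compounds were dispensed acoustically onto plates, MV4-11 cells (SYKi-naive) added at 500 per well, and plates incubated 72 hr at 37 C. CellTiter-Glo was added and luminescence measured after 10 min.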

The nature of experiment [2]: Viability qHTS for spleen associated tyrosine kinase inhibitor (SYKi) drug resistant MV4-11 cells (AID 1963824). Also: nearly all actives have a fitted effect of over 35% in size. In outline: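 SYK inhibitor-resistant MV4-11 AML cells, 500 per well, added to predispensed compounds and incubated 72 hr at 37 C, 5% CO2. Viability measured by CellTiter-Glo luminescence after 10 min at room temperature.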
The nature of experiment [3]: Quantitative highthroughput screen to assess conditional lethalithy of NOMO1 cells grown in Human Plasma-Like Medium with dialyzed fetal bovine serum (HPLM+ds) (AID 1963878). Also: nearly all actives have a fitted effect of over 35% in size.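 As to Viability: 100% = DMSO wells and 0% = empty wells on each plate.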 In outline: (§1)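 Each medium arm—HPLM with 10% dialyzed FBS, or RPMI1640 with 5 mM glucose and 10% untreated or dialyzed FBS—was screened against an 11-point, 3-fold compound titration for 48 h at 37 °C, with CellTiter-Glo luminescence as endpoint.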

A short description of experiment [4]: Quantitative highthroughput screen to assess conditional lethalithy of P12 Ichikawa cells grown in Human Plasma-Like Medium with dialyzed fetal bovine serum (HPLM+ds) (AID 1963879). Also: nearly all actives have a fitted effect of over 35% in size. As to Viability: series mostly up to about 46 µM. To be noted: Potency: viability. The gist of the method: as §1
A short description of experiment [5]: Quantitative highthroughput screen to assess conditional lethalithy of P12 Ichikawa cells grown in RPMI1640 with dialyzed fetal bovine serum (RPMI+ds) (AID 1963880). Also: nearly all actives have a fitted effect of over 35% in size.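 As to Viability: 100% = DMSO wells and 0% = empty wells on each plate.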 To be noted: Potency: P12-Ichikawa viability. The gist of the method: as §1
A short description of experiment [6]: Quantitative highthroughput screen to assess conditional lethalithy of P12 Ichikawa cells grown in RPMI1640 with untreated serum (RPMI+s) (AID 1963881). Also: nearly all actives have a fitted effect of over 35% in size.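 As to Viability: series mostly up to about 46 µM; 100% = DMSO wells and 0% = empty wells without cells.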 To be noted: Potency: viability. In outline: as §1
Experiment [7] can be described thus: Quantitative highthroughput screen to assess conditional lethalithy of SEM cells grown in RPMI1640 with unreated serum (RPMI+s) (AID 1963883). Also: nearly all actives have a fitted effect of over 35% in size.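 As to Viability: 100% = DMSO wells and 0% = empty wells without cells.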 In outline: as §1
Experiment [8] can be described thus: Quantitative highthroughput screen to assess conditional lethalithy of SEM cells grown in RPMI1640 with dialyzed fetal bovine serum (RPMI+ds) (AID 1963884). Also: nearly all actives have a fitted effect of over 35% in size.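 As to Viability: series mostly up to about 46 µM; 100% = DMSO control wells and 0% = empty wells without cells.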 In outline:
as §1

Experiment [9] in a line: Cellular viability qHTS for adrenocortical cancer (ACC) cell line SW-13 (AID 1963989). Also: nearly all actives have a fitted effect of over 65% in size.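 As to activity (max response): cells grown in serum-free medium with ITS supplement; % is scaled to controls: 0 for no effect and ±100 for the full control effect.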 The note with it: SW-13 ACC cells viability, CellTiter-Glo, 48 h; activity (max response): stronger effect = lower value. The gist of the method: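 Compound titrations (up to 46 uM final, in DMSO) were applied to SW-13 cells for 48 h at 37C/5% CO2. Reading used CellTiter-Glo after 20 min at room temperature; fitted curves yielded IC50 and efficacy.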

Experiment [10] is described as follows: Cellular viability qHTS for adrenocortical cancer (ACC) cell line NCI-H295R (AID 1963990). Also: nearly all actives have a fitted effect of over 60% in size. In outline:
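Readout: CellTiter-Glo luminescence, 20 min RT. Exposure: 48 h, 37C/5% CO2. Cells: NCI-H295R, ITS-DMEM serum-free. Range: up to 46 uM. Analysis: 4PL fit, IC50 plus efficacy.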

Experiment [11] in a line: Quantitative highthroughput screen to assess conditional lethalithy of NOMO1 cells grown in RPMI1640 with dialyzed fetal bovine serum (RPMI+ds) (AID 1963877). Also: nearly all actives have a fitted effect of over 30% in size.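 As to Viability: series mostly up to about 46 µM; 100% = DMSO control wells and 0% = empty wells.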 In outline:
as §1

The nature of experiment [12]: Quantitative highthroughput screen to assess conditional lethalithy of SEM cells grown in Human Plasma-Like Medium with dialyzed fetal bovine serum (HPLM+ds) (AID 1963882). Also: nearly all actives have a fitted effect of over 35% in size. As to Viability: series mostly up to about 46 µM. The gist of the method:
as §1

We go through 13 compounds from PubChem BioAssay (NCATS).

Molecules are shown by their SMILES. “And” between values parts separate entries of the source, which are not always exact repeats. Equal values may be shown once. Records with an inconclusive call do not appear. Some structures have more than one record in an assay (separate samples or runs), and their calls can disagree. The source made the active and inactive calls. Calls follow the shape of the dose curve; as a rule, active = well fitted curve in the direction sought with a large enough effect; inconclusive = small, poorly fitted or top-dose-only effect, or another doubt; inactive = no such curve, though single readings can be large; an effect the other way counts as inactive or inconclusive.
Potency is read from the fitted curve at half-maximal effect.

Take `C[C@@]1(c2cc(-c3cncnc3)c(F)cc2F)CCSC(N)=N1`: the Potency entry in experiment [1] and in experiment [10] was “inactive” each time. In addition, the Potency in experiment [2] is 23.5 µM (active); in experiment [3] it was 3.72 µM (active); in experiment [4], 10.5 µM (active); in experiment [5], 16.6 µM (active); in experiment [6], 11.8 µM (active); in experiment [7], 7.43 µM (active). Further, the Potency in experiment [8] is 16.6 µM (active). In addition, the activity (max response) in experiment [9] was -2.1% (inactive).

In the case of `O=C(O)CCNc1cc(N2CCc3ccccc3CC2)nc(-c2ccccn2)n1`, the Potency result in [1], in experiment [2], in experiment [11], in experiment [4], in experiment [12] and in [7] was “inactive” in each case. Further, the Potency entry in experiment [8] and in [10] was “inactive” each time. Moreover, in experiment [9], the activity (max response) is 0.209% (inactive).

Turning to `c1cnc2cc3c(cc2n1)C1CNCC3C1`, the Potency result in experiment [1], in [2], in [3], in experiment [4], in [5] and in experiment [6] was “inactive” in each case. In addition, the Potency entry in experiment [12], in experiment [7] and in experiment [10] was “inactive” in each case. Also, in experiment [9], the activity (max response) is 7.13% (inactive) and 6.77% (inactive).

Take `CCN(CCO)CCCOc1ccc2c(Nc3cc(CC(=O)Nc4cccc(F)c4)[nH]n3)ncnc2c1`: the Potency in experiment [1] was 0.0411 µM (active); in [2], 0.186 µM (active); in experiment [11], 0.105 µM (active); in [4] it was 0.166 µM (active); in [5], 0.187 µM (active); in [6], 0.148 µM (active). Further, the Potency in experiment [12] was 0.296 µM (active); in experiment [7] it was 0.264 µM (active); in experiment [8], 0.235 µM (active); in experiment [9] it was 20 µM (active).

Take `Cc1nc(C(=O)NCC(=O)O)c(O)c2ccc(Oc3ccccc3)cc12`: the Potency entry in experiment [1], in experiment [2], in experiment [3], in experiment [4], in experiment [5] and in experiment [6] was “inactive” in each case. Also, the Potency entry in [12], in [7] and in experiment [8] was “inactive” each time. Moreover, in experiment [9], the activity (max response) is 0.299% (inactive).

Take `CS(=O)(=O)c1cccc(CNc2nc(Nc3ccc4c(c3)CCC(=O)N4)ncc2C(F)(F)F)c1`: the Potency was 0.105 µM (active) in experiment [1]; 0.164 µM (active) in [2]; 18.7 µM (active) in [11]; 8.33 µM (active) in [12]; 5.26 µM (active) in [7]; 6.62 µM (active) in experiment [8].

Take `O=S(=O)(O)CCS`: the Potency entry in experiment [1], in experiment [2], in [12], in experiment [7] and in experiment [8] was “inactive” in each case. For the same compound, the Potency in experiment [11] was 0.833 µM (active); in experiment [4] it was 3.72 µM (active); in [5], 8.33 µM (active); in experiment [6], 3.72 µM (active). Also, the activity (max response) in experiment [9] is 21.9% (inactive) and 0.753% (inactive).

For `COc1cc(NCc2ccc3nc(N)nc(N)c3c2C)cc(OC)c1OC`, the Potency in experiment [1] is 1.05 µM (active); in experiment [2], 42.2 nM (active) and 1.05 µM (active); in experiment [11] it was 10.5 µM (active); in experiment [4], 2.35 µM (active); in experiment [5] it was 10.5 µM (active); in experiment [6] it was 18.7 µM (active). In addition, the Potency in [9] was 10.3 nM (active) and 1.12 µM (active); in experiment [10] it was 14.6 nM (active) and 2.82 µM (active).

Consider `Nc1nc(=S)c2[nH]cnc2[nH]1`, for which the Potency is 0.934 µM (active) in experiment [1]; 1.05 µM (active) in [2]; 7.43 µM (active) in experiment [11]; 14.8 µM (active) in experiment [5]; 20.9 µM (active) in experiment [6]; 3.26 µM (active) and 2.82 µM (active) in experiment [9]. For the same compound, in experiment [10], the Potency is 731 nM (active) and 1.12 µM (active).

On to `CCn1c(-c2nonc2N)nc2c(C#CC(C)(C)O)ncc(OC[C@H]3CCCNC3)c21`, for which the Potency in [1] was 16.6 µM (active); in experiment [2], 7.42 µM (active); in [4] it was 0.0526 µM (active); in experiment [12], 18.7 µM (active); in experiment [7], 23.5 µM (active); in [8] it was 14.8 µM (active). Moreover, the results for the Potency in experiment [9] and in experiment [10] were 28.2 µM (active) and 17.8 µM (active), respectively. Also, the Potency result in [11] is “inactive”.

Turning to `COc1cc(OC2CCN(C)CC2)ccc1Nc1ncc2c(n1)n(C1CCCC1)c(=O)n2C`, the Potency is 1.86 µM (active) in [1]; 2.95 µM (active) in experiment [2]; 18.7 µM (active) in experiment [11]; 20.9 µM (active) in experiment [5]; 23.5 µM (active) in experiment [6]; 11.8 µM (active) in experiment [7]. For the same compound, the results for the Potency in experiment [8], in [9] and in experiment [10] were 14.8 µM (active), 25.1 µM (active) and 15.8 µM (active), respectively.

For the compound `CN(C)CCCN=c1c2ccccc2n(C)c2[nH]c(=O)n(C)c(=O)c12`, the Potency in [1] was 5.9 µM (active); in [2], 8.33 µM (active); in [11], 20.9 µM (active); in [4], 26.4 µM (active); in experiment [5], 18.7 µM (active); in [6] it was 18.7 µM (active). Besides, the Potency in experiment [12] is 11.8 µM (active); in experiment [7], 10.5 µM (active); in experiment [8], 9.35 µM (active); in [9] it was 25.1 µM (active); in [10], 28.2 µM (active).

Regarding `CCCCCCCCCC(=O)N[C@@H](Cc1c[nH]c2ccccc12)C(=O)N[C@H](CC(N)=O)C(=O)N[C@@H](CC(=O)O)C(=O)N[C@@H]1C(=O)NCC(=O)N[C@@H](CCCN)C(=O)N[C@@H](CC(=O)O)C(=O)N[C@H](C)C(=O)N[C@@H](CC(=O)O)C(=O)NCC(=O)N[C@H](CO)C(=O)N[C@@H]([C@@H](C)CC(=O)O)C(=O)N[C@@H](CC(=O)c2ccccc2N)C(=O)O[C@@H]1C`, the Potency result in experiment [1], in experiment [3], in [4], in [5], in experiment [12] and in [7] was “inactive” in each case. The Potency result in experiment [8] and in experiment [10] was “inactive” each time. Also, the Potency in experiment [2] is 68.5 nM (active) and inactive. Besides, the activity (max response) in experiment [9] was 12.9% (inactive).
